A short description of assay [1]: Nuclear factor erythroid 2-related factor 2/antioxidant responsive element (Nrf2/ARE) small molecule agonists: qHTS cell viability counter screen in human keratinocytes (AID 1919968; active = well fitted curve in the direction sought with a large enough effect in the repeat runs; an effect the other way counts as inactive or inconclusive; note: nearly all actives have a fitted effect of over 55% in size; note: potency is the fitted concentration of half-maximal effect). The method in brief:
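Cells of the KeratinoSens line were plated at 1,500 per well and left for 5 h before compound transfer from DMSO stocks. After a 23 h incubation (37 C, 5% CO2), CellTiter-Fluor was added. Signal was taken as fluorescence intensity 1 h later.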
On the technique in general: qHTS replaces the single test concentration by a dilution series.

Assay [2] can be described thus: Nuclear factor erythroid 2-related factor 2/antioxidant responsive element (Nrf2/ARE) small molecule agonists: luciferase reporter gene qHTS assay in human keratinocytes (AID 1919969). Note: nearly all actives have a fitted effect of over 35% in size. Note: potency is the fitted concentration of half-maximal effect.
The target of assay [3] is Gonadotropin-releasing hormone receptor (Homo sapiens) (UniProt P30968). Kind of assay: Human gonadotropin-releasing hormone receptor (GnRHR) small molecule agonists, calcium flux assay in GnRHR-HEK293 cells (AID 1920063). Note: nearly all actives have a fitted effect of over 35% in size. The method in brief:
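Compounds dissolved in DMSO are pin-transferred onto dye-loaded GnRHR-HEK293 cells, which were seeded 18 h before at 37 C/5% CO2. Calcium signal is read as fluorescence intensity at 1 s intervals for 3 min.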
(Calcium flux is commonly read through the fluorescence of an indicator in the cells.)

The target in assay [4] is KiSS-1 receptor (Homo sapiens) (UniProt Q969F8). In words: Human kisspeptin (KISS1R) small molecule agonists, calcium flux assay in KISS1R-HEK293 cells (AID 1920064; active = well fitted curve in the direction sought with a large enough effect in the repeat runs; an effect the other way counts as inactive or inconclusive). In short, it runs like this: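 Cell line: HEK293, stable human KISS1R. Dye loading 1 h at 37 C after 18 h culture. Read: kinetic fluorescence, 480/540 nm, 3 min at 1 s intervals.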
A short description of assay [5]: G protein-coupled receptor (GPCR) small molecule agonists, calcium flux assay: HEK293 wild type cell line counter screen (AID 1920065). The method in brief:
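Tox21 10K compounds, 15 concentrations each in triplicate, pin-transferred in DMSO onto dye-loaded cells; kinetic read at 480/540 nm for 3 min, 1 s intervals.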

Assay [6] is described as follows: p53 small molecule agonists, cell-based qHTS assay with human liver microsomes (AID 1963577).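 Note: p53 response element beta-lactamase reporter cells with liver microsomes plus NADPH.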 In short, it runs like this:
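With metabolic activation: human liver microsomes (0.5 mg/mL final) plus NADPH (0.5 mg/mL final) added alongside compounds to p53RE-bla cells; 16 h 37 C exposure; beta-lactamase read by LiveBLAzer fluorescence.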

The nature of assay [7]: p53 small molecule agonists, cell-based qHTS assay with rat liver microsomes (AID 1963578). In short, it runs like this:
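Metabolic activation by rat liver microsomes and NADPH, each 0.5 mg/mL final, added right after compounds to p53RE-bla reporter cells (4,000/well, plated 5 h earlier). 16 h at 37 C, then LiveBLAzer substrate for 2 h at room temperature in the dark; fluorescence read-out.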

Assay [8] can be described thus: p53 small molecule agonists, cell-based qHTS assay with human liver microsomes: qHTS cell viability counter screen (AID 1963579). Note: nearly all actives have a fitted effect of over 45% in size. The method in brief: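 Metabolic activation used human liver microsomes and NADPH, both 0.5 mg/mL final, over 16 hours at 37 C on p53RE-bla cells (4,000/well). Cytotoxicity measured by CellTiter-Glo luminescence, 30 min at room temperature.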

Assay [9] can be described thus: p53 small molecule agonists, cell-based qHTS assay: qHTS cell viability counter screen (AID 1963581). Note: nearly all actives have a fitted effect of over 45% in size. The method in brief:
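ATP content measured by luminescence in HCT-116 p53RE-bla cells treated 16 h at 37 C, same wells as the reporter screen.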

Assay [10] is described as follows: p53 small molecule agonists, cell-based qHTS assay (AID 1963582; active = well fitted activation curve with a large enough effect in the signal ratio in the repeat runs, not every such curve was filed as active; the % refers to the signal ratio). In short, it runs like this:
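16 h compound exposure (37 C) of p53 response element–bla cells, preceded by 5 h recovery at 37 C/5% CO2; read-out via LiveBLAzer B/G FRET substrate, 2 h RT, fluorescence intensity.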

For assay [11], the target named is 5-hydroxytryptamine receptor 2A (Homo sapiens) (UniProt P28223). Kind of assay: 5-hydroxytryptamine receptor 2A (HTR2A) small molecule antagonists, cell-based qHTS assay (AID 1963586). Note: nearly all actives have a fitted effect of over 45% in size. In short, it runs like this:
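CHO cells stably expressing human HTR2A were plated for 18 h at 37 C, then loaded with calcium dye for 1 h. Compounds were preincubated 5 min at room temperature before DOI (4 nM solution) was added. Kinetic fluorescence was read for 3 min.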

Assay [12] concerns the target Muscarinic acetylcholine receptor M1 (Homo sapiens) (UniProt P11229). In words: Cholinergic receptor muscarinic 1 (CHRM1) small molecule agonists, cell-based qHTS assay (AID 1963589). Note: nearly all actives have a fitted effect of over 35% in size. In short, it runs like this: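 Homogeneous fluorescence calcium flux, agonist mode. Human M1-expressing CHO cells; compound dosed at 15 concentrations, three independent runs; signal sampled every 1 sec.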

Assay [13] can be described thus: cAMP Responsive Elements (CRE) small molecule agonists, cell-based qHTS assay (AID 1963590). The method in brief: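 HEK 293T cells stably bearing CRE-bla were plated at 2,000 cells per well and rested 18 h. Compounds, positive controls or DMSO were added for 3 h at 37 C. LiveBLAzer B/G substrate was then loaded for 2 h at room temperature.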
The nature of assay [14]: cAMP Responsive Elements (CRE) small molecule antagonists, cell-based qHTS assay (AID 1963591; active = well fitted inhibition curve with a large enough effect in the signal ratio in the repeat runs, not every such curve was filed as active; the % refers to the signal ratio). The method in brief:
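First, CRE-bla HEK293T cells settled 18 h at 37 C. Next, compound and 0.25 uM final NKH477 were applied for 3 h. Last, LiveBLAzer B/G substrate was loaded for 2 h at room temperature.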

Assay [15] deals with Beta-2 adrenergic receptor (Homo sapiens) (UniProt P07550). Kind of assay: Adrenergic beta2 receptor (ADRB2) small molecule antagonists, cell-based qHTS assay (AID 1963592). Note: series mostly up to about 92 µM; nearly all actives have a fitted effect of over 50% in size. In short, it runs like this: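 Assay format: CHO-ADRB2 cells, 18-20hr seeding at 37C/5% CO2, then compound plus 1nM isoproterenol agonist mix for 0.5hr RT. Homogeneous time-resolved fluorescence cAMP detection after 1hr, expressed as 665/615 nm ratio.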

Assay [16] concerns the target D(2) dopamine receptor (Homo sapiens) (UniProt P14416). In words: Dopamine D2 receptor (DRD2) small molecule agonists, cell-based qHTS assay (AID 1963594). Note: nearly all actives have a fitted effect of over 35% in size. In short, it runs like this:
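HEK293 cells stably expressing DRD2 were cultured 24 h at 37 C, then given Ro20-1724 (0.1 mM final) and compounds for 10 min at room temperature. NKH477 (200nM) was then added for 30 min. cAMP was read by HTRF.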

For assay [17] the target is unchanged. In words: Dopamine D2 receptor (DRD2) small molecule antagonists, cell-based qHTS assay (AID 1963595; active = well fitted inhibition curve with a large enough effect in the signal ratio in the repeat runs, with a control signal flat; the % refers to the signal ratio). The method in brief: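 HEK293 cells stably expressing DRD2 were preincubated with 0.1 mM Ro20-1724, then with compound for 10 min at room temperature. Cells were stimulated with 200 nM NKH477 plus 12 nM quinpirole for 30 min, and cAMP was read by HTRF.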

The nature of assay [18]: p53 small molecule agonists, cell-based qHTS assay with rat liver microsomes: qHTS cell viability counter screen (AID 1963580). Note: nearly all actives have a fitted effect of over 45% in size. The method in brief: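 Counter screen for cytotoxicity under metabolic activation: rat liver microsomes and NADPH, 0.5 mg/mL final each, added with compounds to p53RE-bla HCT-116 cells; 16 h at 37 C, then ATP luminescence read.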
The target in assay [19] is 5-hydroxytryptamine receptor 2A (Homo sapiens) (UniProt P28223). In words: 5-hydroxytryptamine receptor 2A (HTR2A) small molecule agonists, cell-based qHTS assay (AID 1963587). Note: nearly all actives have a fitted effect of over 30% in size. The method in brief:
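HTR2A-CHO cells, plated 18 h at 37 C/5% CO2, dye-loaded 1 h at 37 C; compounds in DMSO added by pin tool (agonist mode). Intracellular calcium flux read as kinetic fluorescence on FDSS over 2 min at 1 s intervals.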

Assay [20] has as its target Muscarinic acetylcholine receptor M1 (Homo sapiens) (UniProt P11229). Kind of assay: Cholinergic receptor muscarinic 1 (CHRM1) small molecule antagonists, cell-based qHTS assay (AID 1963588). Note: nearly all actives have a fitted effect of over 40% in size. Note: potency is the fitted concentration of half-maximal effect. In short, it runs like this: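 Compounds were tested at 15 concentrations in three independent runs. Dye-loaded CHRM1-CHO cells were exposed 5 min at room temperature before stimulation by acetylcholine added at 50nM. Intracellular calcium was read kinetically on FDSS for 3 min.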

Among the data in PubChem BioAssay (Tox21) are Potency values, retold here.

Results filed as inconclusive are left out. Activity calls are given as the source filed them. Unless noted, calls come from the whole dose curve.

Sequence of Beta-2 adrenergic receptor (Homo sapiens) (P07550 whole entry, looked up): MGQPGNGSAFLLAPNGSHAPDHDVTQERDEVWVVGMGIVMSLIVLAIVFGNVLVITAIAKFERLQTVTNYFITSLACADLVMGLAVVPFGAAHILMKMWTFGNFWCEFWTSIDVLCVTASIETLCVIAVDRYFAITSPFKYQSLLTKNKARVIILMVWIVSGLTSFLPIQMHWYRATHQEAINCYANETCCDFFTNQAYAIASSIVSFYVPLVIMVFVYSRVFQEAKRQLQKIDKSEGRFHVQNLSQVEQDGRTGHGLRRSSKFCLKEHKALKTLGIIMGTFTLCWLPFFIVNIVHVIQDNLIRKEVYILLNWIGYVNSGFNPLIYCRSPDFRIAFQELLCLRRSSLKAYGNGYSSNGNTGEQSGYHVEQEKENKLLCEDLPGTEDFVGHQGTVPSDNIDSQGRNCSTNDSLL
Sequence of 5-hydroxytryptamine receptor 2A (Homo sapiens) (P28223 whole entry, looked up): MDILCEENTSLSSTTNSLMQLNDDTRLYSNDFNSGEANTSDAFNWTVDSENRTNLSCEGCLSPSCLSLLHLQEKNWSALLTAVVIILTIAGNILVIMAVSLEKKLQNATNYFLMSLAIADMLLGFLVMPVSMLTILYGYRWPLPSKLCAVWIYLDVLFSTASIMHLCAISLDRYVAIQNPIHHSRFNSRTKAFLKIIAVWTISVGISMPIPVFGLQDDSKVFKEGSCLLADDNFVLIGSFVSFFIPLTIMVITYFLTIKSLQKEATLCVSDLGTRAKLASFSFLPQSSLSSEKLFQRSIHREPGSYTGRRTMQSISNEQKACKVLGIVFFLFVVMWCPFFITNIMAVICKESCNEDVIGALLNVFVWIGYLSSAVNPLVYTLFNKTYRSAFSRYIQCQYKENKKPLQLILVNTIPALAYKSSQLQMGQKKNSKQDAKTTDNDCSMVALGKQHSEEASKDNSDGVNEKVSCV
Sequence of D(2) dopamine receptor (Homo sapiens) (P14416 whole entry, looked up): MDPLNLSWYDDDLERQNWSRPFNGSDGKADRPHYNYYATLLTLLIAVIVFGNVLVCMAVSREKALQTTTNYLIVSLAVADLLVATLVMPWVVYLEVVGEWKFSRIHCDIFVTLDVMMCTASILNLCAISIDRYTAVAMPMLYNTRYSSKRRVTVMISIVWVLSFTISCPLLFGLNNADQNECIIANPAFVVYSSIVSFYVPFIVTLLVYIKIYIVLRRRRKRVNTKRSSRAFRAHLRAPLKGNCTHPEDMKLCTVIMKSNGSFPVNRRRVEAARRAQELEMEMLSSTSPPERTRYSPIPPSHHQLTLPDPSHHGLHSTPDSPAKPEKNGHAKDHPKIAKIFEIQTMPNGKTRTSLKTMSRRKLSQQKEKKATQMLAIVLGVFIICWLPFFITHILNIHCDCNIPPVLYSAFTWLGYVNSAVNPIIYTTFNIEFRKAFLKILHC
Sequence of KiSS-1 receptor (Homo sapiens) (Q969F8 whole entry, looked up): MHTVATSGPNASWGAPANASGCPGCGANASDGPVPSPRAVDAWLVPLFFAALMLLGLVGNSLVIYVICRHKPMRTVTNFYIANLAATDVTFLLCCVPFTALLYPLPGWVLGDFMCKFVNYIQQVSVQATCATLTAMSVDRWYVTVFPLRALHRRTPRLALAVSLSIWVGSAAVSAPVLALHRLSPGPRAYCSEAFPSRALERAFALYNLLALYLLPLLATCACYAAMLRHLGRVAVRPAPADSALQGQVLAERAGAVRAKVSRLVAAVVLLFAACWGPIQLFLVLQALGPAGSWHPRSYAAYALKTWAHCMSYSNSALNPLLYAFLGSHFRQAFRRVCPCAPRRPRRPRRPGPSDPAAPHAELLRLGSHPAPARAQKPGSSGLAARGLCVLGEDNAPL
Sequence of Muscarinic acetylcholine receptor M1 (Homo sapiens) (P11229 whole entry, looked up): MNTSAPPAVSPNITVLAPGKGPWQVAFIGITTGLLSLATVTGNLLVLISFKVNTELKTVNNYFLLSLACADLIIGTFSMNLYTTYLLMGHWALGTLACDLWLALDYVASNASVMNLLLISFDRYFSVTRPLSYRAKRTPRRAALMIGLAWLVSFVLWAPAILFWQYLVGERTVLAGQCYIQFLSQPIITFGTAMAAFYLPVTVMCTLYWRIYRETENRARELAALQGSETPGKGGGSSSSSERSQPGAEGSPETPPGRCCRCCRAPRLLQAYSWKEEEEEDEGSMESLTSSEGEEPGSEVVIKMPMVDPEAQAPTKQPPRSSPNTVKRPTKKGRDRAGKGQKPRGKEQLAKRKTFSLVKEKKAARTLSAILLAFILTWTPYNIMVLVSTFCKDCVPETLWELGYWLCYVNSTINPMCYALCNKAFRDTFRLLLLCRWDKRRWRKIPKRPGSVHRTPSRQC
Sequence of Gonadotropin-releasing hormone receptor (Homo sapiens) (P30968 whole entry, looked up): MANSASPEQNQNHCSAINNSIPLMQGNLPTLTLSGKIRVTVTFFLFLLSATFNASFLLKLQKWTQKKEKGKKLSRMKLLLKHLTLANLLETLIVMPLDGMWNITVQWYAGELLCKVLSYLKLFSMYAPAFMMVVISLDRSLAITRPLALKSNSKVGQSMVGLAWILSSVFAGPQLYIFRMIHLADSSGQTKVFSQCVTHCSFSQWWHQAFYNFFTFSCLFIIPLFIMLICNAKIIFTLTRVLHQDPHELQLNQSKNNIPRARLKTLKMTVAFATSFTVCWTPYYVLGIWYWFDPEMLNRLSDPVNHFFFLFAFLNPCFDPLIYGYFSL

Consider `O=NN1CCCCC1`, for which the Potency entry in assay [1], in assay [2], in assay [3], in assay [4], in [5] and in assay [6] was “inactive” each time. The Potency entry in assay [7], in assay [8], in assay [9], in [10], in [11] and in [12] was “inactive” in each case. Also, the Potency entry in assay [13], in assay [14], in assay [15], in [16] and in [17] was “inactive” in each case.
On to `Nc1ccc([N+](=O)[O-])cc1N`, for which the Potency in assay [1] is 13.7 µM (active); in assay [2], 34.4 µM (active). Further, the Potency entry in assay [3], in assay [4], in assay [5], in assay [6], in assay [7] and in assay [18] was “inactive” each time. Besides, the Potency entry in assay [9], in assay [10], in assay [11], in assay [19], in assay [20] and in assay [13] was “inactive” throughout. Moreover, the Potency entry in assay [16] and in [17] was “inactive” in each case.
As for `C=CCN1C[C@H](C)N([C@H](c2ccc(C(=O)N(CC)CC)cc2)c2cccc(OC)c2)C[C@H]1C`, the Potency entry in assay [1], in assay [2], in [3], in assay [4], in [5] and in assay [6] was “inactive” throughout. The Potency result in [7], in [18], in assay [9], in [11], in [19] and in assay [12] was “inactive” in each case. Further, the Potency entry in assay [13], in [14], in assay [16] and in assay [17] was “inactive” each time. Further, the Potency in [20] was 2.59 µM (active).
For `C[C@@H]1CN(C2CCC(C#N)(c3ccc(F)cc3)CC2)CC[C@]1(C(=O)O)c1ccccc1` (stereo not given in full), the Potency entry in [1], in [2], in [3], in assay [4], in assay [5] and in assay [6] was “inactive” each time. Also, the Potency result in assay [7], in assay [18], in [9], in assay [10], in assay [11] and in assay [19] was “inactive” throughout. Further, the Potency result in [20], in assay [12], in assay [13], in [14], in assay [15] and in assay [16] was “inactive” in each case.
As for `CC1OC(C)OC(C)O1` (stereo not given), the Potency entry in [1], in assay [2], in [3], in [4], in assay [5] and in assay [6] was “inactive” in each case. Moreover, the Potency entry in assay [7], in assay [18], in assay [9], in [11], in assay [19] and in assay [20] was “inactive” in each case. The Potency entry in assay [12], in assay [13], in assay [14], in [15], in [16] and in [17] was “inactive” each time.
On to `O=C(NCNC(=O)NC1C(=O)NC(=O)N1CO)NC1C(=O)NC(=O)N1CO` (stereo not given), for which the Potency entry in assay [1], in assay [2], in assay [3], in assay [4], in [5] and in assay [6] was “inactive” in each case. Also, the Potency result in assay [8], in [18], in assay [9], in assay [10], in [11] and in assay [19] was “inactive” in each case. Also, the Potency entry in [20], in assay [12], in assay [13], in [14], in [15] and in [16] was “inactive” each time. Also, the Potency result in assay [17] was “inactive”.
`O=C(O)C(Cl)(Cl)Cl`: the Potency entry in [1], in assay [2], in [3], in [4], in assay [5] and in assay [6] was “inactive” in each case. Further, the Potency entry in [7], in assay [18], in [9], in [10], in assay [13] and in [14] was “inactive” in each case. Moreover, the Potency result in assay [15] and in assay [16] was “inactive” each time.
For the compound `N#Cc1nn(-c2c(Cl)cc(C(F)(F)F)cc2Cl)c(N)c1S(=O)C(F)(F)F` (stereo not given), the Potency in assay [1] was 61.5 µM (active). Besides, the Potency entry in [2], in [3], in assay [4], in assay [5], in [6] and in [7] was “inactive” throughout. The Potency entry in assay [18], in assay [9], in [11], in assay [19], in [20] and in [12] was “inactive” throughout. Further, the Potency result in assay [15], in [16] and in [17] was “inactive” each time.
